An excerpt weighted towards active compounds, which were near 1.6% of everything screened.
KCNQ2 block – rat KCNQ2 potassium channel inhibitors, primary screen, cell-based, CHO-K1, FluxOR thallium flux, B-score | Potassium voltage-gated channel subfamily KQT member 2 (Rattus norvegicus), O88943 | 20 min; active compounds read low | B-score at 10 µM | 1.1% of 310,000 active | AID 2156, 2009;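 active means fluorescence ratio B-score at most minus 3 library SDs, with starting brightness B-score within 2 library SDs, cut at about -5.5 in these data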
Target sequence (O88943 whole entry, looked up): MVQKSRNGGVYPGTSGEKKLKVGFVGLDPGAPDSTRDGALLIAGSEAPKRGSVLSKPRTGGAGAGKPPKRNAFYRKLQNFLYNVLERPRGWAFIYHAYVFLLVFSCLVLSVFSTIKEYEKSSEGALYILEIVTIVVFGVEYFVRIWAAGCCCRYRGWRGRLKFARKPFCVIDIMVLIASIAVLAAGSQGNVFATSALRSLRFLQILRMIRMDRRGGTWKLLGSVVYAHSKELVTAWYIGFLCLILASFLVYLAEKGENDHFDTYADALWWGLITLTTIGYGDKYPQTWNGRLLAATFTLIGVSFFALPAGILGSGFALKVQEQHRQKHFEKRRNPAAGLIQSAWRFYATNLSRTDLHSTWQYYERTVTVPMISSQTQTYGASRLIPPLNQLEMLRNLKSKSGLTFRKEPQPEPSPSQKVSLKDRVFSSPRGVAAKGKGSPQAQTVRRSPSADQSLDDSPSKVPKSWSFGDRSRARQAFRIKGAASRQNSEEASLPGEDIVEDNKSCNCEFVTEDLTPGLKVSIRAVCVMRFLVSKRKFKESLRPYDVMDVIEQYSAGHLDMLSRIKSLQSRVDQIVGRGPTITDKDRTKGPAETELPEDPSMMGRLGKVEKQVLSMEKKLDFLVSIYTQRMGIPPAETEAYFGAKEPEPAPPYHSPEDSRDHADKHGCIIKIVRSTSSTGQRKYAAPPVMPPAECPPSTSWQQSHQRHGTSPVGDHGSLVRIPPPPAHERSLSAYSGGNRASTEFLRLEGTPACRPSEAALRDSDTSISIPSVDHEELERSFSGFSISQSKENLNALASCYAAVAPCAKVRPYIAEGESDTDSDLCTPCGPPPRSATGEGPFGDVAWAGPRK
KCNQ2 pot – potentiators of rat KCNQ2 potassium channel; 0.54% of 310,000 active; B-score at 10 µM; CHO-K1 KCNQ2, FluxOR thallium flux fluorescence; active compounds read high;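 active means fluorescence ratio B-score at least 3 SD of library B-scores, with initial fluorescence B-score within 3 of them, cut at about 5.3 in these data; same plate scores as AID 2156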;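 further: B-score of peak minus minimum over baseline fluorescence ratio after K+ and Tl+ stimulus; positive B-score means potentiation of KCNQ2 with more thallium influx and brighter signal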
Kir21 conf inh – mouse Kir2.1 channel blockers, retest, confirmation, cell-based, FluxOR thallium flux, duplicate. AID 2032, 2009. Tl flux remaining, % of negative control (active compounds read low), % at 10 µM. 41% of 2,300 active. Kir2.1-expressing cells, FluxOR thallium flux fluorescence; active compounds read low. shares compounds with KCNQ2 pot;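 active means Primary-screen hit whose thallium flux fell at least 3 control SD below untreated wells in both duplicates, with normal baseline fluorescence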;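 further: 0% = blank wells without stimulus and 100% = stimulated no-compound controls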
HEK293 ctr – parental HEK293 activity in Kir2.1 inhibitor counter-screen; FluxOR signal as % of negative control (100 = no effect), % at 10 µM; shares compounds with KCNQ2 pot; 19% of 2,300 active; parental HEK293 cells, FluxOR thallium flux fluorescence; 0% = unstimulated blank wells; AID 2105;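 active means dye signal at least 3 control SD above or below untreated wells in both duplicates, raw fluorescence within 3, either direction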;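 further: percent is based on the flux ratio of peak minus minimum fluorescence over baseline F0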
CHO-K1 Tl ctr – nonspecific thallium flux increase in parental CHO-K1, confirmation, counter-screen for KCNQ2 potentiator project, cell-based, FluxOR thallium flux, duplicate | shares compounds with KCNQ2 pot | parental CHO-K1 cells, FluxOR thallium flux fluorescence; zero = vehicle mean+3SD, 100% = vehicle-minus-blank window | activity increase over 3SD of controls, % at 10 µM | 43% of 1,200 active | AID 2282, 2010;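 active means signal rise of at least 3 SD above the untreated control mean, in both duplicate wells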;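 further: counter screen of KCNQ2 potentiator hits so any rise reflects channel-independent effects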
KCNQ1 pot spec – human KCNQ1 channel potentiation off-target, confirmation, selectivity assay for KCNQ2 potentiator project, cell-based, CHO, FluxOR thallium flux. shares compounds with KCNQ2 pot. CHO KCNQ1 stable, FluxOR thallium flux fluorescence; beyond 3SD, as % of vehicle-control signal. activation over 3SD threshold, % at 10 µM. 28% of 1,200 active;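 active means fluorescence ratio rise of at least 3 SD of vehicle wells above their mean, in both replicate wells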;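 further: 0% = vehicle mean plus 3 SD and 100% = vehicle minus unstimulated blank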
KCNQ2 pot confirm – rat KCNQ2 channel potentiators, confirmation, cell-based, CHO, FluxOR thallium flux, duplicate; shares compounds with KCNQ2 pot; CHO-KCNQ2 cells, FluxOR thallium flux fluorescence; potentiation, less the hit threshold, % at 10 µM; 68% of 1,200 active; AID 2287, 2010;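 active means fluorescence ratio rising 3 SD or more over the vehicle control mean in both replicates, plus primary screen hit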;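 further: peak minus minimum thallium fluorescence divided by baseline after K/Tl stimulus; 0% = vehicle mean plus 3 SD and 100% = vehicle minus unstimulated blank difference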
Kir21 spec – mouse Kir2.1 channel activation off-target, confirmation, selectivity assay for KCNQ2 potentiator project, cell-based, HEK293, FluxOR thallium flux | 2% of 1,200 active | HEK293 Kir2.1, FluxOR thallium flux fluorescence | activity over 3SD threshold, % at 10 µM | shares compounds with KCNQ2 pot | AID 2345, 2010;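 active means fluorescence ratio rise of at least 3 SD above the vehicle-control mean, seen in both replicates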;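 further: 0% = vehicle mean plus 3 SD and 100% = vehicle minus no-stimulus blank window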
KCNQ2 W236L MoA – potentiators of retigabine-insensitive KCNQ2 W236L, mechanism study for KCNQ2 potentiator project, cell-based, rat KCNQ2 W236L, CHO, automated patch clamp | shares compounds with KCNQ2 pot | automated patch clamp current | current increase over 3SD of negative controls (%), active compounds read high, % at 25 µM | 10% of 940 active | AID 2558, 2010;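 active means current increase at least 3 SD of the untreated controls above them in both duplicate recordings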
* hit, by the source's call; i = inactive; / = not tested or not shown.

SMILES	KCNQ2 block	KCNQ2 pot	Kir21 conf inh	HEK293 ctr	others
CCC(C)(C)C1CCc2c(sc(NC(=O)c3ccccc3C(=O)O)c2C#N)C1 (stereo unspecified)	i	8.34*	i	151.0%*	CHO-K1 Tl ctr=-0.5;KCNQ1 pot spec=-21.4;KCNQ2 pot confirm=15.6*;Kir21 spec=-19.4;KCNQ2 W236L MoA=i
Cn1c(N)c(N2CCCCC2)c(=O)n(CC(=O)Nc2ccc(Cl)c(Cl)c2)c1=O	i	16.7*	i	i	CHO-K1 Tl ctr=-7.4;KCNQ1 pot spec=-15.3;KCNQ2 pot confirm=47.3*;Kir21 spec=-35.4;KCNQ2 W236L MoA=i
C=CCc1ccc(OCCn2nnc3ccccc32)c(OC)c1	i	1.86	/	/
CCOc1cc(N2CCOCC2)c(OCC)cc1NC(=O)Cc1cccc(OC)c1	i	10.4*	i	i	CHO-K1 Tl ctr=36.0*;KCNQ1 pot spec=14.1*;KCNQ2 pot confirm=72.2*;Kir21 spec=-50.1;KCNQ2 W236L MoA=i
Cc1nc(C(F)(F)F)c(C(=O)O)cc1-c1nc(-c2ccccc2)cs1	i	/	/	/
Cc1ccc(C(C)NC(=O)c2cccs2)cc1C (stereo unspecified)	i	8.51*	i	i	CHO-K1 Tl ctr=-8.9;KCNQ1 pot spec=12.8*;KCNQ2 pot confirm=2.3*;Kir21 spec=-29.3;KCNQ2 W236L MoA=i
O=C(NCc1ccco1)c1ccc(CS(=O)Cc2ccc(Cl)cc2)o1 (stereo unspecified)	i	1.66	/	/
CCCc1ccccc1OCCNC(=O)c1cc(=O)n(C)c(=O)n1C	i	/	/	/
C(=N\Nc1nc2ccccc2s1)/c1ccccn1	i	11.4*	i	i	CHO-K1 Tl ctr=-8.0;KCNQ1 pot spec=-14.6;KCNQ2 pot confirm=44.4*;Kir21 spec=-33.8;KCNQ2 W236L MoA=i
Cc1ccc(NC(=O)CC(O)(C(F)(F)F)C(F)(F)F)c(Br)c1	i	8.74*	i	i	CHO-K1 Tl ctr=54.3*;KCNQ1 pot spec=53.9*;KCNQ2 pot confirm=31.2*;Kir21 spec=-38.8;KCNQ2 W236L MoA=i
OC(CNCc1ccccc1)(c1ccc(F)cc1)c1ccc(F)cc1	i	/	38.5%*	i
Cc1ccccc1-n1ncc2c1CC(C)(C)CC2NC(=O)CCCN1CCCC1=O (stereo unspecified)	i	0.22	/	/
Cc1ccc(CNCCC2=CCCCC2)cc1	i	0.75	37.5%*	68.5%*
COc1ccccc1-c1nnc(Nc2nc3c(OC)cccc3s2)o1	i	/	/	/
CC1CCC(C(C)C)C(OC(=O)COC(=O)c2ccc(N)cc2)C1 (stereo unspecified)	i	/	/	/
CCCCC1(CO)C(=O)N(c2ccccc2)N(c2ccccc2)C1=O	i	0.29	/	/
CCCCCCSC1=C(C#N)C(c2ccc(C)o2)CC(=O)N1 (stereo unspecified)	i	/	59.5%*	i
CCC(C)[C@H]1COCCS(=O)(=O)N1Cc1ccc(Cl)cc1Cl (stereo partly specified)	i	0.55	/	/
CCOC(=O)c1c(-c2ccc(OC)cc2)csc1NC(=O)CSc1ccccc1	i	/	/	/
Cc1oc2cc([N+](=O)[O-])c(O)c([N+](=O)[O-])c2c1C(=O)c1ccc(Cl)cc1	i	7.93*	i	143.5%*	CHO-K1 Tl ctr=87.8*;KCNQ1 pot spec=-9.7;KCNQ2 pot confirm=14.2*;Kir21 spec=-33.5;KCNQ2 W236L MoA=10.1%*
OC(CNCc1ccccc1)(c1ccccc1)c1ccccc1	i	/	/	/
Cc1ccc(NC(=O)CN(C)C(=O)c2ccccc2OCc2c(C)noc2C)cc1	i	/	/	/
CC(NC(=O)c1ccc(Br)cc1)c1ccc2c(c1)CCCC2 (stereo unspecified)	i	7.6*	i	i	CHO-K1 Tl ctr=43.2*;KCNQ1 pot spec=-2.0;KCNQ2 pot confirm=40.5*;Kir21 spec=-28.9;KCNQ2 W236L MoA=i
CCCCNc1c(-c2cccc(-c3cc(C(C)=O)cs3)c2)nc2ccc(C)cn12	i	/	/	/
CCn1c(SCc2ccccc2Cl)nc2nc3c(cc2c1=O)CCCC3	i	/	/	/
SMILES	KCNQ2 block	KCNQ2 pot	Kir21 conf inh	HEK293 ctr	others
O=c1c2c3c(sc2ncn1/N=C/c1ccc([N+](=O)[O-])o1)CCCC3	i	/	/	/
O=C(Nc1csnn1)c1csnn1	i	/	/	/
O=C1/C(=C/c2cccc(Br)c2)SC(=S)N1/N=C/c1cc([N+](=O)[O-])ccc1O	i	0.54	/	/
CC(=O)Nc1ccc(C(=O)N(C)C(C(=O)Nc2ccccc2)c2ccccn2)cc1 (stereo unspecified)	i	0.84	/	/
CCN(Cc1ccncc1)Cc1c(O)ccc2cc(Br)ccc12	i	/	/	/
O=C(/C=C/c1cccc([N+](=O)[O-])c1)N1CCN(S(=O)(=O)c2cccs2)CC1	i	/	/	/
COc1ccc(N2CC(C(=O)NC3CCSC3=O)CC2=O)cc1 (stereo unspecified)	i	/	/	/
CCN(CC)CCNC(=O)c1ccc(NC(=O)C2CCN(c3ncnc4sc(C)c(C)c34)CC2)cc1	i	/	/	/
Cc1ccc(CNCc2ccccc2Cl)cc1	i	/	/	/
CCc1cccc(OCC(=O)Nc2cc(S(=O)(=O)N3CCOCC3)ccc2N2CCCC2)c1	i	/	/	/
Cc1ccc(NC(=O)CN(c2ccccc2)S(=O)(=O)N(C)C)cc1C	i	/	/	/
O=C(CSC1=NCCN1)Nc1ccccc1[N+](=O)[O-]	i	/	/	/
CC(NC(=O)c1cc([N+](=O)[O-])cc([N+](=O)[O-])c1)C1CC2CCC1C2 (stereo unspecified)	i	0.13	/	/
CCCCCCCC(=O)N/N=C/c1ccco1	i	10.5*	i	i	CHO-K1 Tl ctr=0.0*;KCNQ1 pot spec=2.6*;KCNQ2 pot confirm=59.4*;Kir21 spec=-37.2;KCNQ2 W236L MoA=i
Cc1ccc(NC(=S)N(Cc2ccc(Br)cc2)Cc2ccc(C(=O)O)cc2)cc1C	i	/	/	/
Cc1cc(C)c(NC(=O)C2CSCCS2)c(C)c1 (stereo unspecified)	i	6.46*	i	i	CHO-K1 Tl ctr=22.7*;KCNQ1 pot spec=15.3*;KCNQ2 pot confirm=-3.0;Kir21 spec=-31.9;KCNQ2 W236L MoA=i
COc1ccc(CNC(=O)[C@@H](NC(=O)C2CCN(C(=O)[C@@H](N)CC(C)C)CC2)C(C)C)cc1	i	/	/	/
CCCCN(Cc1cccs1)S(=O)(=O)c1csc(C(N)=O)c1	i	/	45.5%*	i
COc1cccc(CNC(=O)C2CCN(S(=O)(=O)c3ccc(Br)s3)CC2)c1	i	7.31*	i	i	CHO-K1 Tl ctr=-4.6;KCNQ1 pot spec=-23.1;KCNQ2 pot confirm=9.6*;Kir21 spec=-48.2;KCNQ2 W236L MoA=i
CCN(C(=O)C1CCN(S(=O)(=O)c2ccc3c(c2)oc(=O)n3C)CC1)c1cccc(C)c1	i	/	/	/
N#Cc1c(/N=C/c2cccnc2)sc2c1CCCC2	i	0.23	/	/
CCOC(=O)N1CCN(C(=O)c2ccc3c(c2)N(Cc2cc(C)ccc2C)C(=O)c2ccccc2S3=O)CC1 (stereo unspecified)	i	/	/	/

Compound activity (PubChem)
